Source: PubChem BioAssay (National Center for Advancing Translational Sciences (NCATS))
Pf growth 96h – Primary qHTS for delayed death inhibitors of the malarial parasite plastid, 96 hour incubation; P. falciparum luciferase reporter growth, 96 h; Potency, µM (series often up to 28.7 µM), inactives show top-dose activity change, negative = inhibition, actives largely listed as inhibitors; 6.9% of 320,000 active; AID 504834, 2011; also: % is scaled to controls: 0 for no effect and ±100 for the full control effect
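P. falciparum expressing integrated firefly luciferase grown in erythrocytes (2% hematocrit, 0.05% parasitemia final) with compounds for 96 hours at 37 C, 5% CO2. Growth inhibition read as loss of luminescence after adding luciferase detection reagent.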
Pf growth 48h – Primary qHTS for delayed death inhibitors of the malarial parasite plastid, 48 hour incubation. P. falciparum luciferase growth in erythrocytes, 48 h. AID 504832, 2011. Potency, µM (titrated, usually from 28.7 µM), for the others: top-dose activity change, negative = inhibition, actives largely listed as inhibitors. 5.9% of 310,000 active; also: % is scaled to controls: 0 for no effect and ±100 for the full control effect
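Erythrocytes infected with P. falciparum carrying an integrated firefly luciferase reporter (2% hematocrit, 0.1% parasitemia final) were exposed to compounds in RPMI 1640 with 0.5% Albumax at 37 C, 5% CO2. Growth inhibition was scored as reduced luminescence.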
NS1 function inh – qHTS Assay for Inhibitors of Influenza NS1 Protein Function; Potency, µM (titrated, usually from 46.1 µM), inactives show at the highest dose activity, positive = more growth; 0.4% of 270,000 active; calls by dose curve; also: actives are rising curves; nearly all actives have a fitted effect of over 50% in size
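OD600 was taken as the measure of yeast growth restored by compound in an NS1-expressing S. cerevisiae strain. Cells had been washed out of glucose medium and diluted 1:100 into galactose -URA medium, pH 6.0.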
HCV inh – qHTS Assay for Inhibitors of Hepatitis C Virus (HCV); Potency, µM (titrated, usually from 41.8 µM), without a hit: at the highest dose activity change, negative = inhibition, most hits filed as inhibitors; Huh7.5.1 HCVcc-Cre infection, luciferase reporter, 44 h; 3.4% of 340,000 active; also: % is scaled to controls: 0 for no effect and ±100 for the full control effect
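Antiviral activity was scored by luciferase reporter output from cells infected with HCVcc-Cre (~0.5 moi) in presence of compound, 44 h infection period, cells seeded 1,000/well 4 h prior.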
SARS PLpro yeast – qHTS of Yeast-based Assay for SARS-CoV PLP; S. cerevisiae expressing SARS-CoV PLpro, growth rescue; Potency, µM (top dose mostly 32.9 µM), for inactives: at the highest dose activity, positive = growth rescue, hits mostly activators; AID 485353, 2010; 0.19% of 330,000 active; calls by dose curve; also: 0% is about no effect; nearly all actives have a fitted effect of over 55% in size
AMA1 RON2 block – qHTS for Inhibitors of AMA1-RON; Towards Development of Antimalarial Drug Lead: Primary Screen. 0.2% of 360,000 active. Potency, µM (top dose mostly 58.2 µM), inactives show at the top dose activity change, negative = inhibition, usual class: inhibitors. AlphaScreen AMA1-biotinylated RON2 peptide binding. AID 720542, 2013. Plasmodium falciparum AMA1 (3D7) - RON2 peptide interaction;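 also: 0% = vehicle wells and -100% = peptide control; nearly all actives have a fitted effect of over 45% in size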
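AMA1 (3D7) with his tag at 25 nM final met compounds first, then biotinylated RON2 peptide at 25 nM; detection used donor plus acceptor beads, 10 µg/mL apiece, read by AlphaScreen after 30 min at room temperature.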
The depositor's hits bear a star; ? = inconclusive; · = not tested or not shown; [ ] = another dose, or the depositor's remark. Most compounds without a hit are left out; they make up all but 12% or so of the library. Unless noted, calls follow the shape of the dose curve; as a rule, active = well fitted curve in the direction sought with a large enough effect; inconclusive = small, poorly fitted or top-dose-only effect, or another doubt; inactive = no such curve, though single readings can be large; an effect the other way counts as inactive or inconclusive. Potency is read from the fitted curve at half-maximal effect.

SMILES	Pf growth 96h	Pf growth 48h	NS1 function inh	HCV inh	SARS PLpro yeast	AMA1 RON2 block
O=C(c1cccn2c(=O)c3ccc(Cl)cc3nc12)N1CCN(Cc2ccc3c(c2)OCO3)CC1	7.38µM*	0.4%	-110.8%	-10.4%	4.2%	-2.0%
COc1ccc(-c2[nH]ncc2CNCCn2cccn2)c(F)c1	13.1µM*	47.4%	0.9%	8.5%	1.3%	59.7%
Cn1c(Cc2ccccc2)nnc1SCC(=O)NCCc1ccccc1	?	-10.2%	·	14.1%	-6.6%	2.6%
CCOc1nc(SCCOc2ccccc2)nc(N(C)C)n1	13.2%	-25.3%	-19.6%[9.22 µM]	11.2µM*	-10.1%	12.0%
Cc1cc(C)nc(/N=C(\N)Nc2ccc(C(C)C)cc2)n1	11.7µM*	?	-3.6%	11.2µM*	-1.8%	-19.9%
CCC(=O)Nc1ccc(N2CCOCC2)c(S(=O)(=O)Nc2ccc(OC)cc2)c1	-9.4%	6.8%	·	-29.2%	4.7%	-13.6%
O=P(c1ccccc1)(c1ccccc1)c1cc(S(=O)(=O)O)ccc1O	10.6%	-13.7%	1.7%	15.1%	-1.0%	-3.3%
Cc1sc2nc(CN3CCC(C)CC3)nc(Cl)c2c1C	15.5%	8.8%	5.8%	?	4.0%	·
O=C(CCCn1c(=O)c2ccccc2n(Cc2ccccc2)c1=O)NCc1ccco1	71.8%	·	-9.3%	-20.5%	16.8%	0.9%
CCC(=O)N1CCc2cc(S(=O)(=O)N3CCc4ccccc4C3)ccc21	0.0%	·	-24.3%	20.0%	-1.1%	-10.4%
Cc1cc(C(=O)CC#N)c(C)n1-c1ccc(OC(F)F)cc1	13.1µM*	?	?	?	-2.5%	-5.3%
COc1ccc(-c2cc(C(=O)Nc3c(C)nn(Cc4ccc(Cl)cc4)c3C)no2)cc1	?	·	-8.6%	?	-1.7%	4.6%
COc1ccc(/C=N\NC(=O)c2ccc([N+](=O)[O-])cc2)cc1COc1c(F)c(F)cc(F)c1F	?	?	?	1.58µM*	2.4%	56.7%
CCc1ccc2nc3c(c(C(=O)O)c2c1)CCC3	?	-6.2%	9.0%	-1.9%	0.0%	0.8%
CCc1ccccc1NC(=S)N(Cc1cccnc1)Cc1ccco1	8.28µM*	?	9.8%	17.0%	12.2%	-11.1%
Cc1ccc(Cl)cc1N1CCN(C(=O)CCS(=O)(=O)c2ccc3c(c2)NC(=O)CO3)CC1	20.3%	-14.5%	8.8%	11.2µM*	-4.8%	-5.8%
COc1ccc(OC)c2[nH]c(=O)c(CCNC(=O)c3cc4ccccc4o3)cc12	5.22µM*	8.28µM*	-40.2%	?	-6.6%	-4.6%
Cc1ccc(-c2ccc([C@H]3[C@H]4C=CC[C@@H](C)[C@@H]4C(=O)N3Cc3ccccc3)c(F)c2)cc1	10.4µM*	11.7µM*	27.9%	55.9%[8.37 µM]	-6.4%	0.0%
CCC(C)NC(=O)CSc1nc2cc(S(=O)(=O)N3CCOCC3)ccc2n1CC (configuration not stated)	-13.6%	4.5%	·	14.7%	-2.3%	6.2%
C[C@]12C(=O)N(c3cccc(F)c3)C(=O)N1[C@@H]1c3ccccc3OC[C@@H]1[C@H]2c1ccccc1	8.28µM*	?	-6.7%	?	-1.9%	-12.7%
Brc1ccc(-c2cnnc(N3CCCC3)n2)cc1	?	3.29µM*	-112.4%	-19.8%	-15.8%	9.4%
COCC(C)NC(=O)c1cc2cccc([N+](=O)[O-])c2[nH]1 (configuration not stated)	?	5.22µM*	-3.4%	-25.1%	-2.6%	-2.0%
Cc1nc2ccc(F)cc2cc1C(=O)NCC1CCCO1 (configuration not stated)	6.57µM*	?	14.9%	16.7%	2.7%	-1.9%
COC(=O)c1ccc(C(=O)N(C)C2CCCN(Cc3ccccc3F)C2)cc1 (configuration not stated)	0.0%	-13.3%	5.2%	1.2%	-1.9%	-2.0%
